# Experimental data taken from PubChem BioAssay (Tox21).
# Results filed as inconclusive are left out. A number with no mark means an inactive call. Calls of active or inactive are those of the source. Calls follow the shape of the dose curve; as a rule, active = well fitted cell-killing curve with a large enough effect in the repeat runs; inconclusive = weak or mixed curves, or effect the other way; inactive = no such curve, though single readings can be large or run the other way.
# Assay: qHTS assay to identify small molecule antagonists of the progesterone receptor (PR) signaling pathway - cell viability counter screen (AID 1346798); also: nearly all actives have a fitted effect of over 50% in size
# Conditions: PR-UAS-bla HEK293T viability, CellTiter-Glo luminescence, 16 h; series mostly up to 42.5 µM; activity change, negative = cytotoxicity: at the top concentration
# Excerpt: National Center for Advancing Translational Sciences [NCATS]
# NIH Chemical Genomics Center [NCGC]
# U.S. Environmental Protection Agency [EPA]
# National Institutes of Environmental Health Sciences [NIEHS]
# National Toxicology Program [NTP]
# U.S. Food and Drug Administration [FDA]
# Progesterone receptor (PR), a nuclear hormone receptor, plays an important role in development, metabolic homeostasis and reproduction. It is activated by the steroid hormone progesterone. Endocrine disrupting chemicals (EDCs) and their interactions with steroid hormone receptors like PR causes disruption of normal endocrine function. To identify the compounds that inhibit PR signaling, a PR-UAS-bla GripTite cell line i.e. PR-UAS-bla HEK293T (Invitrogen, Carlsbad, CA, USA) containing a beta-lactamase reporter gene under the control of an UAS response element was used to screen Tox21 10K compound library. The cytotoxicity of the Tox21 compound library against the PR-bla cell line was tested in parallel by measuring the cell viability using CellTiter-Glo assay in the same wells.
# Tox21 Assay Protocol Summary:
# PR-UAS-bla HEK293T cells were dispensed at 3,000 cells/4 uL of assay medium containing 2% charcoal stripped FBS per well into black wall/clear-bottom 1536-well plates using a Multidrop Combi (ThermoFisher Scientific, Waltham, MA) dispenser. After the assay plates were incubated at a 37C and 5% CO2 for 4 hr, 23 nL of compounds dissolved in DMSO, positive controls or DMSO only was transferred to the assay plate by a Pintool station (Kalypsys, San Diego, CA), followed by addition of 1 uL of R5020 in assay medium using a Flying Reagent Dispenser (FRD, Aurora Discovery, San Diego, CA). The plates were incubated at 37C and 5% CO2 for 16 hr. Then 1 uL of LiveBLAzer B/G FRET substrate was added using a Flying Reagent Dispenser, the plates were incubated at room temperature for 2 hours, and fluorescence intensity was measured by an Envision plate reader (PerkinElmer, Shelton, CT). For cell viability readout that measures cytotoxicity, 4 uL/well of CellTiter-Glo reagent was added into the assay plates using a FRD. After 30 min incubation at room temperature, the luminescence intensity in the plates was measured using a ViewLux (PerkinElmer) plate reader.
# % is scaled to controls: 0 for no effect and ±100 for the full control effect; potency is read from the fitted curve at half-maximal effect.
Compound,Potency,"activity change, negative = cytotoxicity"
Cc1nc(-c2ccccn2)ncc1C(=O)Nn1cc(C)c2cc(F)ccc21,30.6 µM (active),–
CCOc1ccccc1N,–,27% [at 92.4 µM]
CC1=C(O)C(=O)OC1C (stereo not given),–,1.3% [at 92.4 µM]
C=Cc1ccccc1,–,-13.4% [at 92.4 µM]
CCCCCCCCCCCCOCCOS(=O)(=O)O,–,-28.1% [at 92.4 µM]
OCCN(CCO)c1ccccc1,–,-2.58% [at 92.4 µM]
C=O,–,3.54% [at 92.4 µM]
CCOC(=O)c1ccccc1O,–,9.92%
COc1ccc2nc(NC(=O)Nc3ccccc3)sc2c1,–,-28.1%
FC(F)(F)C(F)(F)C(F)(F)C(F)(F)C(F)(F)C(F)(F)C(F)(F)C(F)(F)Br,–,3.76%
N#CSCC(=O)O,–,3.91%
CNCCC(Oc1ccccc1OC)c1ccccc1 (stereo not given),–,-24.4%
C[C@@H]1CN(c2c(F)c(F)c3c(=O)c(C(=O)O)cn(C4CC4)c3c2F)C[C@H](C)N1,–,11.8% [at 18.9 µM]
Cc1nnc(SCC2=C(C(=O)O)N3C(=O)[C@@H](NC(=O)Cn4cnnn4)[C@H]3SC2)s1,–,1.25%
CS(=O)(=O)c1ccc([C@@H](O)[C@@H](CF)NC(=O)C(Cl)Cl)cc1,–,2.96%
NC(Cc1ccc(F)cc1)C(=O)O (stereo not given),–,-3.28% [at 8.39 µM]
CC(C)S,–,-2.3% [at 92.4 µM]
Cc1nc(N)nc(N)c1-c1ccc(Cl)c(Cl)c1,–,-15.4%
CCC(=O)O[C@]1(C(=O)SCF)[C@H](C)C[C@H]2[C@@H]3C[C@H](F)C4=CC(=O)C=C[C@]4(C)[C@@]3(F)[C@@H](O)C[C@@]21C,–,-0.557%
O=C(CCCl)NCc1ccccc1,–,7.4%

Compound,Potency,"activity change, negative = cytotoxicity"
CCN(CC)CCOc1ccc(Cc2ccccc2)cc1,–,0.0532%
ICCc1ccccc1,59.9 µM (active),–
CCc1nnc(NS(=O)(=O)c2ccc(N)cc2)s1,–,6.53%
Cc1c[nH]c(=S)[nH]c1=O,–,-2.94% [at 92.4 µM]
COC(=O)C(C)O (stereo not given),–,17% [at 92.4 µM]
CC(C)CCCCCCc1ccc(OCCOCCO)cc1,–,12.3% [at 92.4 µM]
CCOc1ccc(NC(N)=O)cc1,–,4.2% [at 92.4 µM]
O=C(Cl)c1cccc([N+](=O)[O-])c1,–,2.05% [at 92.4 µM]
CCCCCCOc1ccc(N)cc1,–,16.5% [at 92.4 µM]
O=C1N(c2ccccc2)c2ccccc2C1(Cc1ccncc1)Cc1ccncc1,–,7.18%
CCCC(CCC)(C(=O)OCC)C(=O)OCC,–,3.22%
NCCC(O)(P(=O)(O)O)P(=O)(O)O,–,1.64%
C=CC1CO1 (stereo not given),–,48.9% [at 92.4 µM]
CCCC1CCC(=O)O1 (stereo not given),–,0.688% [at 92.4 µM]
CC1(C)C(=O)N(Cl)C(=O)N1Br,–,-4.94% [at 92.4 µM]
N#Cc1ccc(C(c2ccc(C#N)cc2)n2cncn2)cc1,–,-9.62%
NC(=O)Cc1cccc(C(=O)c2ccccc2)c1N,–,17.5%
CCC/C=C/CO,–,-0.472% [at 92.4 µM]
O=C(O)C(=O)Cc1c[nH]c2ccccc12,–,3.02% [at 92.4 µM]
O=C(O)c1ccccc1Nc1cc(Cl)ccc1C(=O)O,13 µM (active),–
